# Values without a mark were called inactive. Records with an inconclusive call do not appear. A call without a number means that no potency is given here. Calls of active or inactive are those of the source. Calls follow the shape of the dose curve; as a rule, active = well fitted curve in the direction sought with a large enough effect in the repeat runs; inconclusive = weak or mixed curves; inactive = no such curve, though single readings can be large; an effect the other way counts as inactive or inconclusive.
# Columns and labels:
# [1] = A CellTox Green Cytotoxicity Assay to monitor cytotoxicity in HEK293 cells - 40 hour (AID 1224871); also: nearly all actives have a fitted effect of over 45% in size
# Procedure, shortened: (§1)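 Nonlytic real-time cytotoxicity: HEK293 + CellTox Green reagent plated, 5 h preincubation, pintool compound addition (23 nL in DMSO), 37 C for 40 h, fluorescence measured at successive time points.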
# [2] = qHTS RealTime-Glo MT Cell Viability Assay in HEK293 cells - 16 hour (AID 1224872); also: top concentration of the series differs between compounds; nearly all actives have a fitted effect of over 50% in size
# Procedure, shortened: (§2)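 Tox21 10K qHTS, HEK293, 600 cells/well, RealTime-Glo reagent co-dispensed with cells; 5 h preincubation, compound by pintool, 37 C, luminescence at 0–40 h.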
# [3] = qHTS RealTime-Glo MT Cell Viability Assay in HepG2 cells - 8 hour (AID 1224873); also: nearly all actives have a fitted effect of over 55% in size
# Procedure, shortened: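 Real-time viability: cells seeded at 600 per well together with NanoLuc and cell-permeant prosubstrate, compounds added after 5 h incubation. Luminescence tracked at 0, 8, 16, 24, 32 and 40 h of exposure.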
# [4] = qHTS RealTime-Glo MT Cell Viability Assay in HEK293 cells - 40 hour (AID 1224874); details: RealTime-Glo luminescence; max response: hits give low values; also: nearly all actives have a fitted effect of over 50% in size
# Procedure, shortened: (§3)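 Cells were seeded together with NanoLuc luciferase and a prosubstrate that viable cells reduce to a luciferase substrate. After a 5 h incubation at 37 C/5% CO2, compounds were added and luminescence was measured repeatedly during 40 h of treatment.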
# [5] = A CellTox Green Cytotoxicity Assay to monitor cytotoxicity in HEK293 cells - 24 hour (AID 1224875); also: series mostly up to about 77 µM; nearly all actives have a fitted effect of over 45% in size
# Procedure, shortened: as §1
# [6] = A CellTox Green Cytotoxicity Assay to monitor cytotoxicity in HepG2 cells - 16 hour (AID 1224876); also: nearly all actives have a fitted effect of over 45% in size
# Procedure, shortened: (§4)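 Read-out is fluorescence of a cyanine dye excluded from live cells that stains DNA of dead HepG2 cells, with signal proportional to cytotoxicity. Plates were read at 0, 8, 16, 24, 32 and 40 h after compound addition.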
# [7] = qHTS RealTime-Glo MT Cell Viability Assay in HepG2 cells - 32 hour (AID 1224877); also: nearly all actives have a fitted effect of over 55% in size
# Procedure, shortened: (§5)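 Cells + NanoLuc/prosubstrate dispensed (600 cells/well) → 5 h at 37 C/5% CO2 → compounds in DMSO transferred → 40 h incubation at 37 C, luminescence read at 0, 8, 16, 24, 32, 40 h.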
# [8] = A CellTox Green Cytotoxicity Assay to monitor cytotoxicity in HepG2 cells - 24 hour (AID 1224878); also: nearly all actives have a fitted effect of over 45% in size; also: potency is read from the fitted curve at half-maximal effect
# Procedure, shortened: as §4
# [9] = A CellTox Green Cytotoxicity Assay to monitor cytotoxicity in HepG2 cells - 40 hour (AID 1224879); also: nearly all actives have a fitted effect of over 40% in size; also: potency is read from the fitted curve at half-maximal effect
# Procedure, shortened: as §4
# [10] = qHTS RealTime-Glo MT Cell Viability Assay in HEK293 cells - 0 hour (AID 1224880); also: nearly all actives have a fitted effect of over 45% in size; also: potency is read from the fitted curve at half-maximal effect
# Procedure, shortened: as §3
# [11] = A CellTox Green Cytotoxicity Assay to monitor cytotoxicity in HEK293 cells - 32 hour (AID 1224881); also: nearly all actives have a fitted effect of over 40% in size
# Procedure, shortened: as §1
# [12] = A CellTox Green Cytotoxicity Assay to monitor cytotoxicity in HepG2 cells - 0 hour (AID 1224882); also: nearly all actives have a fitted effect of over 35% in size
# Procedure, shortened: as §4
# [13] = A CellTox Green Cytotoxicity Assay to monitor cytotoxicity in HepG2 cells - 32 hour (AID 1224883); also: nearly all actives have a fitted effect of over 50% in size; also: potency is read from the fitted curve at half-maximal effect
# Procedure, shortened: as §4
# [14] = A CellTox Green Cytotoxicity Assay to monitor cytotoxicity in HEK293 cells - 8 hour (AID 1224884); also: nearly all actives have a fitted effect of over 35% in size
# Procedure, shortened: as §1
# [15] = qHTS RealTime-Glo MT Cell Viability Assay in HepG2 cells - 16 hour (AID 1224885); also: nearly all actives have a fitted effect of over 50% in size
# Procedure, shortened: as §5
# [16] = qHTS RealTime-Glo MT Cell Viability Assay in HEK293 cells - 24 hour (AID 1224886)
# Procedure, shortened: as §2
# [17] = qHTS RealTime-Glo MT Cell Viability Assay in HEK293 cells - 8 hour (AID 1224887)
# Procedure, shortened: as §3
# [18] = qHTS RealTime-Glo MT Cell Viability Assay in HepG2 cells - 0 hour (AID 1224889); also: nearly all actives have a fitted effect of over 50% in size
# Procedure, shortened: as §5
# [19] = A CellTox Green Cytotoxicity Assay to monitor cytotoxicity in HepG2 cells - 8 hour (AID 1224890); also: nearly all actives have a fitted effect of over 45% in size
# Procedure, shortened: as §4
# [20] = A CellTox Green Cytotoxicity Assay to monitor cytotoxicity in HEK293 cells - 16 hour (AID 1224888); also: nearly all actives have a fitted effect of over 35% in size
# Procedure, shortened: as §1
SMILES,Potency [1],Potency [2],Potency [3],max response [4],Potency [5],Potency [6],Potency [7],Potency [8],Potency [9],Potency [10],Potency [11],Potency [12],Potency [13],Potency [14],Potency [15],Potency [16],Potency [17],Potency [18],Potency [19],Potency [20]
N#Cc1ccc(Cl)cc1,inactive,inactive,inactive,2.27%,inactive,inactive,inactive,inactive,inactive,inactive,inactive,inactive,inactive,inactive,inactive,inactive,inactive,inactive,inactive,
CCCC(=O)Cl,inactive,inactive,inactive,17%,inactive,inactive,inactive,inactive,inactive,inactive,inactive,inactive,inactive,inactive,inactive,inactive,inactive,,inactive,
CCCCCC[N+](=O)[O-],inactive,inactive,inactive,4.3%,inactive,inactive,inactive,inactive,inactive,inactive,inactive,inactive,inactive,inactive,inactive,inactive,inactive,,inactive,
CC1(C)[C@H](C=C(Cl)Cl)[C@@H]1C(=O)O[C@@H](C#N)c1cccc(Oc2ccccc2)c1,inactive,inactive,inactive,0.601%,inactive,inactive,inactive,inactive,inactive,inactive,inactive,inactive,inactive,inactive,inactive,inactive,inactive,inactive,inactive,
O=C(OC1CCCCC1)c1ccccc1C(=O)OC1CCCCC1,inactive,inactive,inactive,-29.8%,inactive,inactive,inactive,inactive,inactive,inactive,inactive,inactive,inactive,inactive,inactive,inactive,inactive,,inactive,inactive
CCCCCCCCOC(=O)c1ccc(C(=O)OCCCCCCCC)c(C(=O)OCCCCCCCC)c1,inactive,inactive,inactive,-3.25%,inactive,inactive,inactive,inactive,inactive,inactive,inactive,inactive,inactive,inactive,inactive,inactive,inactive,,inactive,inactive
Cl/C=C\Cl,inactive,inactive,inactive,0.558%,inactive,inactive,inactive,inactive,inactive,inactive,inactive,inactive,inactive,inactive,inactive,inactive,inactive,inactive,inactive,
COc1cc(CC(C)N)cc2c1OCO2 (stereo not given),inactive,inactive,inactive,-17.7%,inactive,inactive,inactive,inactive,inactive,inactive,inactive,inactive,inactive,inactive,inactive,inactive,inactive,inactive,inactive,inactive
Nc1nc(N)nc(N)n1,inactive,inactive,inactive,14.5%,inactive,inactive,inactive,inactive,inactive,inactive,inactive,inactive,inactive,inactive,inactive,inactive,inactive,,inactive,inactive
O=S1(=O)OC(c2cc(Br)c(O)c(Br)c2)(c2cc(Br)c(O)c(Br)c2)c2ccccc21,inactive,inactive,inactive,11.5%,inactive,inactive,inactive,inactive,inactive,10 µM (active),inactive,inactive,inactive,inactive,inactive,inactive,inactive,,inactive,inactive
CCOP(O)OCC,inactive,inactive,inactive,0.744%,inactive,inactive,inactive,inactive,inactive,inactive,inactive,inactive,inactive,inactive,inactive,inactive,inactive,inactive,inactive,
CN(N=O)c1ccc([N+](=O)[O-])cc1,inactive,inactive,inactive,-1.54%,inactive,inactive,inactive,43.6 µM (active),43.6 µM (active),inactive,inactive,inactive,43.6 µM (active),inactive,inactive,inactive,inactive,,inactive,inactive
CC/C(=N\OC/C=C/Cl)C1=C(O)CC(C2CCOCC2)CC1=O (stereo not given),inactive,inactive,inactive,0.456%,inactive,inactive,inactive,inactive,inactive,inactive,inactive,inactive,inactive,inactive,inactive,inactive,inactive,,inactive,inactive
Cc1cc(=O)[nH]o1,inactive,inactive,inactive,2.1%,inactive,inactive,inactive,inactive,inactive,inactive,inactive,inactive,inactive,inactive,inactive,inactive,inactive,inactive,inactive,

# From PubChem BioAssay (Tox21)
